MCF10A rereplic: inducers of DNA re-replication in MCF 10A breast cells; Potency, µM (top dose mostly 46.1 µM), inactives show at the highest dose activity, positive = re-replication, hits mostly activators; hit rate 2.9% among 350,000; MCF 10A DNA re-replication, Hoechst nuclear intensity, 48 h; AID 624296; also: potency is read from the fitted curve at half-maximal effect; % of control where 0% means no effect; nearly all actives have a fitted effect of over 50% in size
TDP1 cell noCPT: qHTS for Inhibitors of human tyrosyl-DNA phosphodiesterase 1 (TDP1): qHTS in cells in absence of CPT; DT40 Tdp1-/- hTDP1 cells, no CPT, ATP luminescence, 48 h; Potency, µM (top dose mostly 46.2 µM), inactives show top-dose activity change, negative = growth inhibition, actives largely listed as inhibitors; hit rate 15% among 420,000; AID 686978, 2013; also: potency is read from the fitted curve at half-maximal effect; % is scaled to controls: 0 for no effect and ±100 for the full control effect; nearly all actives have a fitted effect of over 55% in size
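Luminescent ATP content (CellTiter-Glo) served as the growth readout. Knockout chicken DT40 cells expressing human TDP1 were exposed to compounds without camptothecin for a minimum 48 hr at 37 °C.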
Chronic BCR inh: chronic active BCR signaling inhibition; ABC-DLBCL IkBa-CBG/CBR reporter, luminescence ratio, 4 h; Potency, µM (top dose mostly 46.1 µM), inactives show at the top dose activity change, negative = inhibition, hits mostly inhibitors; hit rate 0.05% among 340,000; AID 493014; active = well fitted inhibition curve with a large enough effect in the signal ratio, with a control signal flat, not every such curve was filed as active; inconclusive = small, poorly fitted or top-dose-only effect, or effect the other way, or a change in a side signal; the % refers to the signal ratio;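 also: potency is read from the fitted curve at half-maximal effect; plate controls were basal doxycycline-induced cells for no effect and cells given 10 µM MG132 for full effect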
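TMD8 ABC-DLBCL cells carrying doxycycline-inducible green luciferase fused to IkappaBalpha plus unfused red luciferase were exposed to compounds (up to 46 uM) for 4 hrs at 37C. Activity came from the overlap-corrected green/red luminescence ratio.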
TDP1 cell CPT: growth inhibition of DT40 Tdp1-/-;hTDP1 cells with camptothecin (screen for TDP1 inhibitors); chicken DT40 Tdp1-/-;hTDP1 cells + 20 nM CPT, ATP luminescence, 48 h; Potency, µM (doses to about 46.2 µM), for inactives: top-dose activity change, negative = growth inhibition, usual class: inhibitors; hit rate 12% among 420,000; also: potency is read from the fitted curve at half-maximal effect; % is scaled to controls: 0 for no effect and ±100 for the full control effect; nearly all actives have a fitted effect of over 55% in size
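Chicken DT40 Tdp1-/- cells stably complemented with human TDP1 were seeded at 400 cells/well in medium containing 20 nM camptothecin, exposed to pin-transferred compounds, and grown at 37 °C for at least 48 hr. Viability was read as ATP luminescence.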
IL-1B inflam inh: inflammasome signaling inhibition, IL-1 beta readout; hit rate 4.7% among 360,000; AID 743279; THP-1 LPS/ATP IL-1B secretion, AlphaLISA, 16 h; hits give low values; activity change, % at 57.5 µM; in the data active = activity change below about -50%; inconclusive = mostly about -30% to -49%; also: % is scaled to controls: 0 for no effect and ±100 for the full control effect
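Secreted IL-1B measured by AlphaLISA bead assay after 16 h compound exposure of THP-1 cells; compounds (final up to 57.5 uM) added 1 h before LPS (250 ng/mL) and ATP (1.25 mM) stimulation; lower signal means less secretion.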
SW480 rerep: induces DNA re-replication in SW480 colon adenocarcinoma cells; Potency, µM (doses to about 46.1 µM), for the others: top-dose re-replication activation, actives largely listed as activators; hit rate 1.8% among 340,000; AID 624297; SW480 DNA re-replication, Hoechst DNA content imaging, 48 h; also: potency is read from the fitted curve at half-maximal effect; % of control where 0% means no effect; nearly all actives have a fitted effect of over 55% in size
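Compounds, transferred as 23 nL by pin tool, were incubated with cells for 48 hr; DNA content per nucleus was then quantified by Hoechst staining and fluorescence plate imaging.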
Starred values were filed as active, the others as inactive; [ ] = dose if it differs, or a comment. Most compounds without a hit are left out; they make up all but 19% or so of the library. Unless noted, calls follow the shape of the dose curve; as a rule, active = well fitted curve in the direction sought with a large enough effect; inconclusive = small, poorly fitted or top-dose-only effect, or another doubt; inactive = no such curve, though single readings can be large; an effect the other way counts as inactive or inconclusive.

What do the screens show for `CCCCC(=O)Nc1cccc(NC(=O)c2cccnc2Cl)c1`?
MCF10A rereplic: -5.6%; TDP1 cell noCPT: -13.9%; Chronic BCR inh: inconclusive; TDP1 cell CPT: -5.7%; IL-1B inflam inh: 2.4; SW480 rerep: 1.3%

What do the screens show for `CCOC(=O)C1(Cc2ccccc2Cl)CCN(C(=O)CCn2ccnc2C)CC1`?
MCF10A rereplic: 13.8%; TDP1 cell noCPT: -18.4%; Chronic BCR inh: 26.9%; TDP1 cell CPT: -18.0%; IL-1B inflam inh: 5.8; SW480 rerep: -8.7%

What do the screens show for `CCOc1ccc(-c2nc(Cn3c(=O)cc(-c4ccccc4)c4c(C)nn(C)c43)c(C)o2)cc1`?
TDP1 cell noCPT: 4.4%; TDP1 cell CPT: -5.1%

Results for Cc1[nH]c2ccccc2c1CCN(Cc1cccnc1)C(=S)Nc1ccc(F)cc1 ?
MCF10A rereplic: 5.1%; TDP1 cell noCPT: 16.4µM*; Chronic BCR inh: -12.1%; TDP1 cell CPT: 16.4µM*; IL-1B inflam inh: -20.5; SW480 rerep: -2.2%

How did Cc1ccccc1OCC(=O)O/N=C(\N)c1ccncc1 do in these assays?
MCF10A rereplic: 16.5%; TDP1 cell noCPT: -16.1%; Chronic BCR inh: 6.0%; TDP1 cell CPT: 21.7%; IL-1B inflam inh: -9.2; SW480 rerep: -6.3%

What do the screens show for `CCn1cc(/C=C(\NC(=O)c2ccccc2)C(=O)NCCN2CCOCC2)c2ccccc21`?
TDP1 cell noCPT: inconclusive; TDP1 cell CPT: inconclusive; IL-1B inflam inh: 13.8

How did CC(=O)CSc1ncnc2sc3c(c12)CCCC3 do in these assays?
MCF10A rereplic: 6.3%; TDP1 cell noCPT: inconclusive; Chronic BCR inh: -6.1%; TDP1 cell CPT: -17.3%; IL-1B inflam inh: 23.3; SW480 rerep: -14.7%

Results for CCc1nc2ccccc2c(C(=O)OCC(=O)Nc2cccc(S(=O)(=O)N3CCOCC3)c2)c1C ?
MCF10A rereplic: 108.7%; TDP1 cell noCPT: 18.4µM*; Chronic BCR inh: inconclusive; TDP1 cell CPT: 16.4µM*; IL-1B inflam inh: -78.3*; SW480 rerep: inconclusive

Results for CCCN(CCC)C(=O)c1cc2c(=O)n3cccc(C)c3nc2n1C ?
TDP1 cell noCPT: 23.1µM*; TDP1 cell CPT: 16.4µM*

What do the screens show for `OC(C1=C/C(=C\c2ccncc2)c2ccccc21)c1ccncc1` (centres undefined)?
TDP1 cell noCPT: 11.2µM*; TDP1 cell CPT: 11.2µM*

What do the screens show for `CC(=O)Nc1nc(C)c(C(C)=O)s1`?
MCF10A rereplic: 2.3%; TDP1 cell noCPT: inconclusive; Chronic BCR inh: inconclusive; TDP1 cell CPT: 14.6µM*; IL-1B inflam inh: 16.3; SW480 rerep: -3.5%

How did CCN1CCN(c2ncc3c(n2)CC(c2ccc(OC)c(OC)c2)CC3=O)CC1 (centres undefined) do in these assays?
MCF10A rereplic: inconclusive; TDP1 cell noCPT: 14.6µM*; Chronic BCR inh: -6.9%; TDP1 cell CPT: 23.1µM*; IL-1B inflam inh: 11.7; SW480 rerep: inconclusive

How did O=C(NC1CCCCC1)C(c1cccs1)N(C(=O)C(F)(F)F)c1ccccc1 (centres undefined) do in these assays?
MCF10A rereplic: 14.6µM*; TDP1 cell noCPT: -16.4%; Chronic BCR inh: -17.7%; TDP1 cell CPT: inconclusive; IL-1B inflam inh: 15.5; SW480 rerep: inconclusive

What do the screens show for `OC[C@@H]1CN(Cc2cccs2)C[C@H](n2cnc3c(NCc4ccco4)ncnc32)O1`?
TDP1 cell noCPT: -8.3%; TDP1 cell CPT: 0.9%; IL-1B inflam inh: 0.0
